Compounds with a hit are over-represented: about 4.6% of the library has one in this group of screens.
Tau fil binding – qHTS Assay for Tau Filament Binding | recombinant tau filaments, thioflavin S fluorescence, 15 h; filaments grown with octadecylsulfate alongside compound | Potency, µM (doses to about 57.1 µM), for inactives: at the top dose activity change, negative = inhibition | 71,000 tested, 2% active | AID 596, 2007;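 also: % is scaled to controls: 0 for no effect and ±100 for the full control effect; actives lower thioflavin S fluorescence by blocking filaments or displacing dye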
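ThS-based fibril read: tau 1 uM final, inducer ODS 30 uM final, 37 C for 15 h, ex 450/em 510 nm.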
USP2a inhib – qHTS Assay for Inhibitors of Ubiquitin-specific Protease USP2a; Ubiquitin carboxyl-terminal hydrolase 2 (Homo sapiens), O75604; 60,000 tested, 0.1% active; Potency, µM (doses to about 38.3 µM), for the others: at the highest dose activity change, negative = inhibition, usual class: inhibitors; USP2a enzymatic assay, qHTS inhibition; also: nearly all actives have a fitted effect of over 60% in size
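Inhibition is measured in a cell-free coupled assay with 20 nM USP2 core, 20 nM Ub-PLA2 and 20 uM NBD C6-HPC, 2.5 h incubation. Activity normalized to NEM control.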
Bst PK mod – Pyruvate Kinase | purified pyruvate kinase, luminescence ATP production; ribose 5-phosphate activator present at AC10 | Potency, µM | 51,000 tested, 1.2% active | AID 361, 2006; in the data active = potency below about 11 µM; inconclusive = mostly about 12 µM to 25 µM;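 the screen sought inhibitors and activators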;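 also: scaled between full activation by ribose 5 phosphate and full inhibition by luteolin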
Hsp90 Hop PPI – qHTS Assay for Disrupters of an Hsp90 Co-Chaperone Interaction | Hsp90 C-terminal peptide / TPR2A (Hop) interaction, human | AlphaScreen TPR2A-His6 binding biotin-Hsp90 C-terminal peptide | Potency, µM (highest dose often 57 µM), for inactives: top-dose activity change, negative = inhibition | 71,000 tested, 0.44% active; active = well fitted curve in either direction with a large enough effect; inconclusive = small, poorly fitted or top-dose-only effect, or another doubt; also: % is scaled to controls: 0 for no effect and ±100 for the full control effect
15-hLO inh – qHTS Assay for Inhibitors of 15-hLO (15-human lipoxygenase) | Polyunsaturated fatty acid lipoxygenase ALOX15 (Homo sapiens), P16050 | purified 15hLO-1, xylenol orange hydroperoxide absorbance | Potency, µM (highest dose often 57.1 µM), without a hit: at the highest dose activity change, negative = inhibition, usual class: inhibitors | 74,000 tested, 1.4% active | AID 887, 2007; also: % is scaled to controls: 0 for no effect and ±100 for the full control effect; nearly all actives have a fitted effect of over 55% in size
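Compounds were preincubated 15 min at room temperature with 40 nM purified human enzyme (25 mM Hepes pH 7.5, 0.01% Triton X-100); 50 uM arachidonic acid reacted 6 min. Fe-xylenol orange detection, 30 min, absorbance ratio 573/405 nm.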
GBA activity – Glucocerebrosidase; 48,000 tested, 1.1% active; Lysosomal acid glucosylceramidase (Homo sapiens), P04062; purified enzyme, resorufin glucoside fluorescence (screen aimed at inhibitors), 20 min; Potency, µM; in the data active = potency below about 15 µM; inconclusive = mostly about 16 µM to 33 µM;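 also: the screen sought inhibitors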
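Normal human glucocerebrosidase (0.2 nM final) was assayed with resorufin β-D-glucopyranoside (30 uM final) in 50mM citric acid/KH2PO4, 10mM sodium taurocholate, 0.01% tween-20, pH 5.9. Compounds were titrated; fluorescence (Ex 548, Em 600) read after 20 min at RT.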
An asterisk follows results filed as active; i = inactive; u = inconclusive; x = no result given; [ ] = remark or other dose. Unless noted, calls follow the shape of the dose curve; as a rule, active = well fitted curve in the direction sought with a large enough effect; inconclusive = small, poorly fitted or top-dose-only effect, or another doubt; inactive = no such curve, though single readings can be large; an effect the other way counts as inactive or inconclusive. Potency is read from the fitted curve at half-maximal effect.

SMILES	Tau fil binding	USP2a inhib	Bst PK mod	Hsp90 Hop PPI	15-hLO inh	GBA activity
CCn1c2ccccc2c2nc3ccccc3nc21	-13%	u	x	u	-30%	x
O=S1(=O)c2cccc3cccc(c23)N1Cc1nnc(-c2ccccc2Br)o1	25%	43%	2.1*	18%	-6%	>77
c1ccc(-c2cn3c4c(sc3n2)CCCC4)cc1	42%	-10%	0.33*	-1%	-27%	x
CN1CCN(CCCN2c3ccccc3Sc3ccc(Cl)cc32)CC1	u	48%	>26	-2%[26 µM]	u	x
COc1ccc(NC(=O)C2CCCN(C(=O)NC3CCCCC3)C2)cc1OC (stereo unspecified)	-6%	6%	>57	2%	1%	>77
O=C(CC1N=C2c3ccccc3N=C(SCc3ccc(F)cc3)N2C1=O)NCc1ccco1 (stereo unspecified)	-27%	44%	>57	-8%	-27%	>77
CCn1c2ccccc2c2cc(N)ccc21	3.2µM*	-10%	x	-26%	-17%	>77
Oc1ccc(CN2CCCc3ccccc32)c2cccnc12	-8%	52%	>57	3.2µM*	-8%	x
O=C(c1cc2nc(-c3ccco3)cc(C(F)(F)F)n2n1)N1CCN(c2ccc(F)cc2)CC1	13µM*	x	x	-16%	u	x
CCCCCCOC(=O)C(C#N)c1nc2ccccc2nc1N1CCOCC1 (stereo unspecified)	2.5µM*	12%	>57	-6%	-15%	>77
COc1ccc(C2CC(=O)C3=C(C2)Nc2ccccc2N(C(C)=O)C3c2ccco2)cc1 (stereo unspecified)	7%	24%	>57	-8%	4%	>77
C=CCn1c(=N)n(CC(=O)O)c2ccccc21	-1%	-2%	>57	-2%	7%	>77
CCOC(=O)c1ccc(NC(=O)c2c(O)c3ccccc3n(C)c2=O)cc1	15%	-6%	>57	-3%	u	>77
CCC1(C)Nc2ccccc2C(=O)N1O (stereo unspecified)	-6%	0%	>57	-3%	2%	>77
CS(=O)(=O)Nc1cccc(-c2nc(Nc3ccc(F)cc3)c3ccccc3n2)c1	-10%	u	x	u	u	x
N#CC1=C(N)N(c2ccccc2)C2=C(C(=O)CCC2)C1c1cccs1 (stereo unspecified)	20µM*	25%	>57	-21%	u	13*
CCOC(=O)C1=C(c2ccccc2)N2CCS(=O)(=O)N=C2S1	9%	-2%	>57	0%	10%	>77
COC(=O)c1ccc(NC(=O)c2ccc(CN3CCOCC3)cc2)cc1	8%	5%	>57	-4%	1%	x
COC(=O)c1cc(Cc2ccc(N)c(C(=O)OC)c2)ccc1N	u	13%	x	u	25µM*	x
Cc1cccc(Nc2nc(N)nc(CN3CCN(c4ccccc4F)CC3)n2)c1	-4%	40%	>57	u	3%	1.4*
COc1cccc2c(=O)n(CC(=O)NC3CCCC3)ccc12	-5%	x	x	-2%	3%	x
O=C(O)c1cc(NCc2cccs2)ccc1N1CCOCC1	-5%	-4%	>57	-2%	2%	>77
CN[C@@H]1[C@H](O)[C@H](NC)[C@H]2O[C@@]3(O)C(=O)C[C@@H](C)O[C@H]3O[C@@H]2[C@H]1O	x	x	x	x	7%[25.6 µM]	x
Cc1ccc(-n2c(SCc3nnc4n3CCC4)nnc2-c2ccccc2)cc1	4%	8%	>57	u	9%	>77
COCCn1c(=N)c(C(=O)NCCc2ccc(OC)cc2)cc2c(=O)n3cccc(C)c3nc21	2µM*	19%	>57	-2%	-8%	>77
SMILES	Tau fil binding	USP2a inhib	Bst PK mod	Hsp90 Hop PPI	15-hLO inh	GBA activity
COc1ccc(S(=O)(=O)N2CCN(c3cc(-c4ccccc4)nc4ncnn34)CC2)cc1	-4%	25%	>57	-1%	-2%	>77
CCCCCCc1c(O)c2ccccc2[nH]c1=O	-17%	-4%	>57	2%	1%	>77
O=C1CC(Nc2ccc(N3CCOCC3)cc2)C(=O)N1c1ccccc1F (stereo unspecified)	-12%	x	x	-9%	20µM*	x
COc1ccccc1NC(=O)N1CCN(c2cccc(C(F)(F)F)c2)CC1	2%	u	x	u	40µM*	x
COc1ccc(-c2cc3nc4n(c(=O)c3s2)CCOC4)cc1	x	x	6.7*	x	x	x
c1ccc(CNc2nc(-c3ccoc3)nc3ccccc23)cc1	16µM*	95%	x	-8%	-29%	x

High-throughput results deposited in PubChem by National Center for Advancing Translational Sciences (NCATS).
